What all share (assay): NCI-60 one-dose screen, 48 h (100 = growth as untreated, 0 = no growth, -100 = all killed)
What all share (conditions): 10 µM unless noted

For assay [1], the system named is NCI-H23 lung.
Assay [2] has as its system NCI-H226 lung.
For assay [3], the system named is NCI-H322M lung.
Assay [4] relates to HOP-62 NSCLC.
The subject of assay [5] is NCI-H460 lung.
Assay [6] relates to HOP-92 NSCLC.
For assay [7], the system named is NCI-H522 lung.
In assay [8] the test system is A549/ATCC NSCLC.
For assay [9], the system named is 786-0 renal.
Assay [10] concerns COLO 205 colon.
Assay [11] deals with DU-145 prostate.
For assay [12], the system named is K-562 leukemia.
Assay [13] has as its system MDA-MB-231 breast.
The test system of assay [14] is RXF 393 renal.
The subject of assay [15] is SF-268 CNS.
For assay [16], the system named is SF-539 CNS.
Assay [17] concerns UACC-257 melanoma.
The subject of assay [18] is M14 melanoma.
Assay [19] has as its system SF-295 CNS.
Assay [20] relates to MALME-3M melanoma.

These results are taken from PubChem BioAssay (NCI).

Structures are written as SMILES. About 83,000 compounds went through this panel and 20% of them were active in at least one assay; those are over-represented in the sample as a whole.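 Treatment: one concentration, 48 hours, 96-well format. Scoring: percent growth, with anything below 10 considered active.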 Values without a mark were called inactive. Activity calls are given as the source filed them.

With `N[C@@H](CO)C(=O)O`, the growth in [1] was 91%; in assay [2], 97.7%; in assay [3] it was 103%; in assay [4], 105%; in assay [5], 107%; in [6], 89.8%. Further, the growth in assay [7] was 107%; in assay [8], 102%; in assay [9], 95.1%; in [10], 106%; in assay [11] it was 101%; in assay [12] it was 110%. The growth was 93.4% in [13]; 108% in assay [14]; 95.1% in [15]; 113% in [16]; 104% in [17]; 107% in [18].
As to `CC1=C(O)C(=O)C(c2c(C)cc(C)c(Br)c2C)=C(O)C1=O`, the growth was 40.7% in assay [1]; 83.3% in [2]; 71.5% in assay [3]; 69.9% in [4]; 35.5% in [5]; 83.7% in assay [6]. Moreover, the growth in assay [7] was 66.8%; in assay [8], 44.1%; in assay [9], 56.8%; in [10] it was 75.8%; in [11] it was 78.4%; in assay [12] it was 48.8%. In addition, the growth in [13] was 93.5%; in assay [14], 28.9%; in [19], 52.6%; in assay [16] it was 65.2%; in assay [17], 86.5%; in assay [18], 70.2%.
For the compound `Fc1ccc(-c2nnc(N3CCOCC3)c3ccccc23)cc1`, the growth was 111% in assay [1]; 97.2% in assay [2]; 94.2% in [3]; 97.1% in assay [4]; 103% in assay [5]; 103% in assay [6]. The growth is 101% in assay [7]; 102% in assay [8]; 105% in assay [9]; 89.6% in [10]; 104% in assay [11]; 99% in assay [12]. The growth in assay [20] was 82.9%; in assay [13], 107%; in [15] it was 103%; in assay [16], 99.2%; in assay [17], 94.7%; in assay [18], 93.9%.
Turning to `CC(=O)Nc1ccc(Cl)cc1Cl`, the growth in assay [1] was 111%; in [2], 95.5%; in [3] it was 114%; in assay [4], 110%; in [5], 114%; in assay [6], 107%. The growth in assay [7] was 89.4%; in assay [8], 95.3%; in [9], 106%; in assay [10], 130%; in assay [11], 111%; in assay [12] it was 64.9%. The growth is 112% in [20]; 100% in assay [13]; 97.4% in assay [15]; 83.8% in assay [19]; 98.3% in [16]; 124% in [17]. Besides, the growth in [18] was 102%.
`CC(=O)N[C@@H](CCC(N)=O)C(=O)O`: the growth in [1] was 92.6%; in [2], 87.9%; in assay [3], 111%; in assay [4], 102%; in [5], 105%; in assay [6] it was 61.3%. The growth in [7] was 103%; in [8], 88.2%; in assay [9], 82.6%; in assay [10] it was 124%; in [11], 112%; in assay [12] it was 9.01% (active). Further, the growth in [13] is 87.2%; in assay [14] it was 90%; in [15], 108%; in assay [16], 113%; in [17], 97.4%; in assay [18] it was 93.4%.
`CCOc1cccc(/C=N/NC(=O)c2ccc(Nc3ccnc(C(F)(F)F)c3)cc2)c1O`: the growth is 28.2% in assay [1]; -16.7% (active) in assay [2]; 22.3% in [3]; -9.17% (active) in assay [4]; -3.48% (active) in [5]; 18.2% in assay [6]. Further, the growth in assay [7] is 2.45% (active); in [8] it was 17.8%; in assay [9] it was 3.12% (active); in [10], -9.24% (active); in assay [11], 29.8%; in assay [20], 19.9%. Besides, the growth in [13] is 27.4%; in [14], 22%; in assay [15] it was 22.7%; in assay [19], 8.46% (active); in assay [16], 0.3% (active); in [17], 12.4%. Also, in assay [18], the growth is -20.3% (active).
For the compound `COc1ccc(/C(=C\c2cc(OC)c(OC)c(OC)c2)C(=O)Nc2nc3ccc(Cl)cc3s2)cc1`, the growth in assay [1] is 94.4%; in assay [2], 83.2%; in [3] it was 82.5%; in assay [4], 94.9%; in [5], 117%; in assay [6], 86.8%. The growth was 74.9% in [7]; 81% in assay [8]; 91.3% in assay [9]; 108% in assay [10]; 93% in assay [11]; 93.8% in [20]. The growth in assay [13] was 90.9%; in [14], 109%; in assay [15] it was 71.1%; in [16] it was 100%; in assay [17], 92.1%; in assay [18] it was 105%.
Consider `Nc1c(C(=O)c2ccc(Br)cc2)sc2nc3c(cc12)CCCC3`, for which the growth is 97.4% in assay [1]; 92.2% in [2]; 101% in assay [3]; 98.6% in assay [4]; 103% in assay [5]; 89.2% in assay [6]. Also, the growth is 43.1% in assay [7]; 96.8% in assay [8]; 98.2% in assay [9]; 104% in [10]; 92.4% in assay [11]; 82.6% in [20]. Further, the growth in assay [13] is 91%; in assay [14], 62.5%; in assay [15], 101%; in assay [19], 98.2%; in assay [16], 92%; in assay [17] it was 91.9%. Also, in assay [18], the growth is 82.7%.
